# Assay results: ChEMBL document CHEMBL3988442, “University of Dundee, Small-Polar-MMV Screening Library” (2021)
# In all, about 48,000 compounds went through this assay and about 13,000 (27%) showed an effect of 50% or more. This is one part of the list.
# Tested on: Wolbachia pipientis
# Experiment: Anti-Wolbachia Cell-Based Screen
# Assay type: functional
# Design: scale not given: in the data most compounds retested in dose-response had high values
# Conditions: 5 µM
row,SMILES,Percent Effect [%]
1,CN(C)c1ccc(C(=O)N2C[C@@H](CN3CCCCC3)[C@@H](CO)C2)cc1,-5.628
2,Cn1c(C(=O)N2CCOCC2)nc2c1CCN(c1ncccn1)C2,-2.522
3,COc1ccccc1COCC(O)CN(C)c1ccc(C)cc1C (configuration not stated),-38.72
4,N#Cc1ccccc1N1CCCN(C(=O)CCn2cccn2)CC1,-8.555
5,OCC1(CCOc2ccccc2)CCN(c2ccc(Cl)cn2)CC1,-3.583
6,Cc1ccc(C)c(OC(C)C(=O)NCc2cccnc2)c1 (configuration not stated),-19.9
7,COc1ccc(CN2C[C@@H](CN(C)C)[C@@H](CO)C2)cc1OC,17.76
8,CC1COCCN1C(=O)c1cnccn1 (configuration not stated),93.18
9,Cc1cccnc1CN1CCN(C(=O)c2cc(Cl)c[nH]c2=O)CC1,-31.74
10,O=C(CCS(=O)(=O)C1CCCC1)NCCc1ccc2c(c1)OCCO2,-0.351
11,COC[C@@H]1CCCN1C(=O)c1cc(-c2cccc(OC)c2)n[nH]1,-18.68
12,COCC(O)CN1CCC(=O)N(CC(=O)C(C)(C)C)Cc2ccccc21 (configuration not stated),110.3
13,CCCn1nc(C2CCNCC2)n(Cc2ccccc2)c1=O,-22.36
14,CNC(=O)NC(=O)C(NCc1ccccc1)c1ccccc1 (configuration not stated),7.195
15,O=C(CN(Cc1cccs1)c1ccc(F)cc1)NC1CCOCC1,-0.05044
16,Cc1cc(CNc2cc(-c3ccoc3C)nn2CCO)c(C)o1,-24.32
17,COCCCSc1ccc(NCc2scnc2C)cc1,-22.23
18,COC(=O)NCCC(=O)NCC1(c2cccc(Cl)c2)CC1,6.503
19,c1cnc(-c2nc(CN3CCCC(Cn4cncn4)C3)cs2)nc1 (configuration not stated),1.551
20,CN1CCN(C2CCN(CCCOc3ccc(F)cc3)CC2)C1=O,81.83
21,Cc1ccc(-c2ccc(C(=O)NCC(N)=O)c(F)c2)cc1,-9.702
22,CS(=O)(=O)NCc1cc(=O)n2c(n1)CN(CC1CC1)CCC2.O=C(O)C(F)(F)F,110.4

row,SMILES,Percent Effect [%]
1,CC(C)NC(=O)COc1nc(C(C)C)no1,-19.75
2,O=C1OCCN1CCOc1nc(-c2ccccc2Cl)no1,-11.04
3,CN(Cc1cnn(C)c1)C(=O)NC1CCN(c2ncccn2)CC1,-3.223
4,CCn1ncc(-c2cc(C(F)F)n3nc(CCC(=O)O)nc3n2)c1C,94.49
5,Cc1ncc(CNC2CCc3nc(C(C)C)nn3C2)s1 (configuration not stated),101
6,CC1CN(C)CCN1Cc1cccc(C(=O)NCc2ccco2)c1 (configuration not stated),11.16
7,Cc1cccc(NS(=O)(=O)c2cc3c(c(C(=O)O)c2)OCCO3)c1,105.7
8,CCC(=O)N1CCN(C(=O)Nc2ccccc2-c2cccs2)CC1,-6.486
9,Cc1cc(N2CCC(n3cc(CN4CCC[C@@H]4CO)nn3)CC2)ccn1,-20.23
10,CCc1ccc(C(NC(=O)CN(C)S(C)(=O)=O)C(C)(C)C)o1 (configuration not stated),-2.175
11,O=C1CCc2ccccc2N1CCCn1cnnn1,-8.538
12,CC(C)C(C(=O)NC1CCOCC1)n1cnc2cc(F)c(F)cc21 (configuration not stated),3.744
13,CCS(=O)(=O)N1CCc2ccc(NC(=O)Nc3ccccc3)cc21,185.4
14,CCOCC1CN(C(=O)Cc2ccccn2)Cc2c1cnn2CC (configuration not stated),-48.51
15,CNC(=O)NC(=O)C(C)N1CCC(c2c[nH]c3ccc(OC)cc23)CC1 (configuration not stated),1.858
16,CCOC(=O)[C@H]1[C@@H](O)C(=O)N(C)C12CCN(C(=O)c1ccccc1)CC2,113.3
17,Cc1cncnc1C1CCN(CCO)CC1,125.7
18,O=C(c1cnc(-c2ccco2)s1)N1CCCC1Cn1cccn1 (configuration not stated),-5.367
19,COCCNc1nc2c(c(NCc3cnc(C)cn3)n1)CCNCC2,-9.122
20,COc1cc(CNCc2c(C)nn(C)c2N(C)C)ccc1C,5.351
21,Cc1ncc(CN2CCOC(CN(C)c3cccnn3)C2)s1 (configuration not stated),-7.672
22,Cc1cnn(C2CCCN(C(=O)CN(C)c3cnccn3)C2)c1 (configuration not stated),6.201

row,SMILES,Percent Effect [%]
1,Cc1nnc(NC(=O)CN2CCCC(c3ccn[nH]3)C2)s1 (configuration not stated),8.304
2,O=C(NCc1ccncc1)N(Cc1ccc(F)cc1F)C1CC1,-2.267
3,COCCNc1ccccc1CNC(=O)NCc1cnc(C)s1,-0.4507
4,CCCc1cc(CNC(=O)C2CCOc3ccccc3C2)on1 (configuration not stated),6.963
5,CCC(=O)c1ccc(OCC(=O)NC(C)c2ncnn2CC)cc1 (configuration not stated),-19.04
6,O=C(O)C(F)(F)F.O=C(O)C(F)(F)F.O=C(O)[C@]12CCCN(Cc3ccsc3)C[C@H]1CN(c1ccccn1)C2,-13.21
7,CO[C@@H]1CCC[C@@H](N(C)C(=O)c2cn3cc(C)ccc3n2)[C@H]1O,110.8
8,Cc1cc(CN2CCC(N(C)Cc3nnc(C4CC4)n3C)C2)on1 (configuration not stated),124.1
9,Cc1oc(CNC(=O)Cc2ccccc2Cl)cc1C(=O)O,-14.11
10,O=c1n(CCNc2cccc3ccccc23)nc2ccccn12,88.07
11,Cc1nc(C2CCCN(C(=O)Cn3ccccc3=O)C2)no1 (configuration not stated),-7.453
12,CC(C)N1CCN(C(=O)Nc2cnn(CC(N)=O)c2)CC1,2.959
13,COCC1CN(C(=O)c2ccoc2)Cc2cnn(CC3CCOCC3)c21.O=C(O)C(F)(F)F (configuration not stated),114.4
14,OCCN1CCC(CNCc2ccc(Br)cc2)CC1,-27.23
15,O=C(c1cccc(F)c1)N1CCc2ncc(Cn3cccn3)n2CC1,90.68
16,CCCc1cc(C(=O)N2CCCN(c3cccnn3)CC2)[nH]n1,-4.631
17,O=C(c1ccc(Cl)s1)N1CCCn2nc(CN3CC[C@H](F)C3)cc2C1,0.8139
18,O=C(CNc1ccc(OC2CCOC2)cc1)NCc1ccc(F)cc1 (configuration not stated),77.11
19,COCc1nc(CN2CCOC(CN(C)c3cccnn3)C2)cs1 (configuration not stated),6.806
20,Cc1nn(C)c(Cl)c1C1CCCN1c1ncnc2sccc12 (configuration not stated),-14.86
21,O=C(CNC1CCc2ncnn2C1)N(C1=CCCCC1)C1CC1 (configuration not stated),-15.4
22,O=C(CCc1ccccn1)N1CCc2cc(Cl)cc(Cl)c2C1,-9.614

row,SMILES,Percent Effect [%]
1,Cc1nn(C)cc1CN1CCN(CC2(c3ccccc3)CC2)CC1,110.9
2,Cc1cnn(CC2CCCN2C(=O)c2cc(C)no2)c1 (configuration not stated),3.618
3,O=C1COC2(COCCN(c3cnccn3)C2)CN1c1cccc(F)c1 (configuration not stated),-3.492
4,O=C(Nc1cc(F)ccc1OCC1CCCO1)N1CCCC1 (configuration not stated),75.82
5,Cc1nnc(N2CCCC3(CN(Cc4ccc(C)s4)CCO3)C2)o1.O=C(O)C(F)(F)F.O=C(O)C(F)(F)F (configuration not stated),-0.4451
6,CN1CCN(S(C)(=O)=O)c2ccc(F)cc21,-0.158
7,Cc1nc2c(c(NCc3ccccc3)n1)CCN(C(=O)C1CCC1)CC2,-5.333
8,COc1ccc([C@@H]2CN(C(=O)CCC(F)(F)F)C[C@H]2NC(C)=O)cc1,11.36
9,COc1ccc(NC2CCN(C3CC3)C2=O)cn1 (configuration not stated),-16.66
10,O=C(Cc1ccccc1Cl)NCCN1CCC(c2cccs2)CC1,167.3
11,Cc1[nH]c(=O)[nH]c(=O)c1CN1CCCC(CCc2c(F)cccc2F)C1 (configuration not stated),-22.77
12,CC(C)(C)CC(=O)NCC(=O)NS(=O)(=O)c1cccnc1,-1.885
13,COCCn1/c(=N\C(=O)CN(C)S(C)(=O)=O)sc2cc(C)ccc21,-2.711
14,CCc1ncc2c(n1)CN(Cc1nc(-c3ccsc3)no1)CC2,-2.841
15,CN(C)CC1(O)CCN(S(=O)(=O)c2ccc(F)cc2)C1 (configuration not stated),-17.25
16,CN1CC2(CCCN(Cc3ccc(Oc4ccccc4)cc3)C2)OC1=O (configuration not stated),64.08
17,CC(C)C(NC(=O)c1ccc(N2CCOCC2)nc1)c1cccs1 (configuration not stated),15.66
18,O=C1C=CC=N/C1=C(/O)NCCNS(=O)(=O)N1CCCCCC1,-2.703
19,NS(=O)(=O)CC1CCN(c2ncccc2C(F)(F)F)CC1,-0.5729
20,Cc1ccc(NC2CCN(C(=O)c3cccc4ncccc34)CC2)nn1,0.6647
21,Cn1cc(CN2CCc3c(COCC4CC4)cncc3C2)cn1.O=C(O)C(F)(F)F.O=C(O)C(F)(F)F,4.622
22,Oc1cc(CCC2CCCCN2)cc(-c2ccncc2)c1 (configuration not stated),23.52

row,SMILES,Percent Effect [%]
1,O=C(N1CCCC1)N1CCn2c(nnc2C2CCCN2)C1 (configuration not stated),124.8
2,COCC(=O)NCC[C@H]1CC(C)(C)Oc2ccc(OC)cc21,109.1
3,O=C(Nc1cccc(C(F)(F)F)c1)C1CC(=O)N(Cc2ccccn2)C1 (configuration not stated),6.876
4,Cc1ccccc1C(C)(C)CNC(=O)CN(C)c1cnccn1,6.052
5,O=S1(=O)CCC(N(CCc2ccc3c(c2)CCO3)C2CC2)C1 (configuration not stated),-1.378
6,Cc1nc2ccccc2nc1CN1CCOC(Cn2cccn2)C1 (configuration not stated),77.13
7,COCCCNC(=O)Cc1cc(-c2ccccc2)on1,-3.078
8,c1cc(CNCCC2CCCO2)ccn1 (configuration not stated),-4.656
9,CCN(CC)C(=O)CC[C@@H]1CNC(=O)[C@@H]2C[C@H](NC(=O)C3CC3)CN12,-0.8785
10,COCCC1COC2(CCN(C(=O)C3CCCC3)CC2)C1 (configuration not stated),-1.347
11,O=C1CCCN1Cc1ncn2c1CN(C(=O)Cc1cccs1)CCC2,106.6
12,O=S(=O)(NCCc1ccccc1C(F)(F)F)N1CCOCC1,96.69
13,COc1cccc(OCC2CCCN(C(=O)Cc3cccc(O)c3)C2)c1 (configuration not stated),-41.73
14,CC(C)N1CCC(CC(=O)NC(C(=O)O)c2ccc(F)cc2)CC1 (configuration not stated),7.704
15,CC(CNC(=O)c1c[nH]nn1)Oc1ccc(Cl)cc1 (configuration not stated),99.95
16,CN(C(=O)c1cccnc1OCC(F)F)c1ccc2c(c1)CCO2,-7.463
17,Cc1ccsc1CN1CCC(c2cc(C(C)C)n[nH]2)CC1,15.3
18,CN(C)c1ncc(-c2cccc(C(N)=O)c2)c(C2CNCCO2)n1.Cl (configuration not stated),103.6
19,COc1ccccc1N1CCCC(Nc2nccnc2C#N)C1 (configuration not stated),-6.167
